# Kir21 block – inhibitors of mouse Kir2.1 inward-rectifier potassium channel; P35561; HEK293-Kir2.1, FluxOR thallium flux fluorescence; hits give low values; 310,000 tested, 0.85% active; B-score at 10 µM;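 active = fluorescence ratio B-score at or below minus 3 SD of library scores, with starting-brightness B-score within 2 SD, cut at about -4.2 in these data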;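 also: channel flux triggered by added potassium and thallium sulfate stimulus; B-score of peak minus minimum fluorescence over baseline after thallium stimulus; more negative B-score means stronger Kir2.1 block with less thallium influx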
# CHT PAM – human CHT allosteric activation; Q9GZV3; CHT-expressing cells, membrane potential dye, choline EC20; hits give high values; LV-AA mutant CHT in HEK293 cells; AID 488977; B-score at 10 µM; 310,000 tested, 0.49% active;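 active = initial fluorescence not abnormally high and integrated response B-score, plate-corrected, over 3 SD above library mean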
# Target sequence (Q9GZV3 whole entry, looked up): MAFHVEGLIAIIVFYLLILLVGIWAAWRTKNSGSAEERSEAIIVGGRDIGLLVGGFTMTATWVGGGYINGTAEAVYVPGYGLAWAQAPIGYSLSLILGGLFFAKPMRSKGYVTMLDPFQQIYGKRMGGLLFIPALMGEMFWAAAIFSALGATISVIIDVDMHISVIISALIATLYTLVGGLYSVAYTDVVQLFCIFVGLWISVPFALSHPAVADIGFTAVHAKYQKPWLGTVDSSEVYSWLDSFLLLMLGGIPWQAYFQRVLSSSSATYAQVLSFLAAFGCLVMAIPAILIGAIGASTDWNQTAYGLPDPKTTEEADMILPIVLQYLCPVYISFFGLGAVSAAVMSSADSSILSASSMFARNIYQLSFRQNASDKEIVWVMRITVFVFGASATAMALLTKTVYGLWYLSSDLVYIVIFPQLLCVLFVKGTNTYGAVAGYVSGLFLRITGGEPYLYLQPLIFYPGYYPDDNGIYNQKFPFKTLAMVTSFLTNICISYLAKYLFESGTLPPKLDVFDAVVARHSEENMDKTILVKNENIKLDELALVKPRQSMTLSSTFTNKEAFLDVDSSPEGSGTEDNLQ
# TMEM16A act – mouse TMEM16A channel activation, primary screen; Q8BHY3; HEK293 TMEM16A/YFP-H148Q/I152L, iodide quench fluorescence; hits give low values; B-score at 10 µM; 340,000 tested, 0.3% active;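 active = fluorescence-ratio B-score plate-corrected deviation score at least 3 library SD below zero, with starting fluorescence score within 5 deviations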;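 also: channel opened by trigger with iodide after compound preincubation; score built on the fluorescence ratio of max minus min over baseline; more negative score means more quench and so TMEM16A activation or potentiation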
# TMEM16A inh – blocks the mouse calcium-activated chloride channel TMEM16A | Q8BHY3 | HEK293 TMEM16A/YFP iodide influx fluorescence, ionomycin | normalized B-score (activity score, 25-100; higher = stronger inhibition) at 10 µM | 310,000 tested, 1.2% active | AID 588511;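 active = ratio plate-corrected score three or more library SD toward inhibition, starting fluorescence score within five deviations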;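 also: score derived from kinetic fluorescence span divided by baseline fluorescence per well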
# GPR7 antagonist – blocks human GPR7 receptor signaling; GPR7-expressing cells, fluorescence antagonist assay; inhibition, % at 4.4 µM; 290,000 tested, 1.1% active; in the data active = inhibition above about 16%, passing the limit was not always enough;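 also: cells stimulated with the agonist NPW; 0% = agonist with vehicle and 100% = vehicle without agonist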
# CHT block – inhibitors of human choline transporter CHT; B-score at 10 µM; Q9GZV3; AID 488975; CHT-expressing cells, membrane potential dye, choline response; hits give low values; 310,000 tested, 0.86% active;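 active = B-score over 3 SD under the library average, and starting fluorescence ratio not unusually high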;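 also: choline stimulus applied at its EC90 after an EC20 pre-addition; B-score computed on integrated fluorescence ratio after choline addition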
# Numbers without * were called inactive; i = inactive; x = no result shown. Only some compounds are listed: those with a hit (about 3.7% of all), similar ones and a draw of the others.
SMILES,Kir21 block,CHT PAM,TMEM16A act,TMEM16A inh,GPR7 antagonist,CHT block
Clc1ccc2[nH]c3c(NCCCN4CCOCC4)ncnc3c2c1,-0.67,i,i,i,20*,i
CC1CCN(S(=O)(=O)c2ccc3c(c2)c(=O)c(C(=O)N2CCOCC2)cn3C)CC1,0.25,i,i,i,-6,i
CC1c2ccsc2CCN1S(=O)(=O)c1cccs1 (stereo not drawn),-6.2*,i,i,i,-11,i
Clc1ccc2nc3c4ccccc4cnn3c2c1,-0.59,i,i,i,-5,i
CCCC1(CCC)NC(=O)N(CC(=O)Nc2ccc3c(c2)OCCO3)C1=O,x,x,i,x,x,x
Cc1ccc(S(=O)(=O)N(C)C[C@@H]2Oc3ccc(NC(=O)Nc4cccc5ccccc45)cc3C(=O)N([C@H](C)CO)C[C@H]2C)cc1,x,x,i,x,x,x
COc1ccc(C[C@H]2CN3C(=NC[C@@H]3C(C)C)N2C[C@H](C)NC(=O)c2ccc(C)c(Br)c2)cc1,-7.9*,i,i,i,10,i
CCOC(=O)c1sc(NC(=O)c2ccc(Cl)s2)cc1C,2.2,i,-15*,i,-13,i
Cc1ccc(-c2csc(=Nc3cccnc3)n2CCCn2ccnc2)cc1C,-4.5*,i,i,25*,-4,i
CCS(=O)(=O)n1nc(-c2ccc(Cl)cc2)nc1SCc1ccccc1,-0.76,i,x,25*,-12,i
CC(C)c1ccc(C(C)NCCS(=O)(=O)c2ccc(Br)cc2)cc1 (stereo not drawn),-4.7*,i,i,i,1,i
COc1ccc(NCc2ccc(OC)c(OC)c2)cc1,-1.1,i,x,i,-14,i
c1ccc(Cc2nc3ccccc3n2Cc2ccccc2)cc1,-7.2*,i,i,i,2,i
Cc1ccc(C(=O)c2coc3ccc(O)c(CN4CCN(C)CC4)c23)cc1,-4.6*,i,i,i,-1,i
O=C(CN1C(=O)CCC1=O)Nc1nc(-c2ccccn2)cs1,0.41,i,i,i,-6,i
Cc1ccc2c(c1)C1(C(=O)N2)N2CCCC2C(C(=O)c2ccc3ccccc3c2)C12C(=O)Nc1ccccc12 (stereo not drawn),x,x,i,x,x,x
COCCOC(=O)/C(=C\c1cc(C(C)(C)C)c(O)c(C(C)(C)C)c1)C(C)=O,-5.4*,i,i,i,-10,i
COc1ccc(CC(=O)N/N=C/c2cccn2-c2ccc([N+](=O)[O-])cc2)cc1OC,-2.2,i,-12*,i,-13,i
Cn1c(=O)[nH]c(=O)c2c1[nH]c(=S)n2Cc1ccc(Cl)cc1,1.1,i,i,i,-5,i
OC(CNCc1ccccc1)(c1ccc(F)cc1)c1ccc(F)cc1,-7.3*,i,i,i,14,i
CCN(c1ccccc1)S(=O)(=O)c1ccc(C(=O)NCc2ccco2)cc1,x,x,i,x,x,x
C=C(C)COc1ccc(-c2[nH]ncc2Oc2ccccc2OCC)c(O)c1,1.3,i,i,100*,-3,i
CN(CC(=O)Nc1cccc(F)c1)C(=O)CCCN1C(=O)c2cccc3cccc(c23)C1=O,-0.54,i,i,i,x,i
COc1ccc(S(=O)(=O)N2C(=O)/C(=C3\SC(N)=NC3=O)c3ccccc32)cc1,0.11,i,i,i,-13,i
CCOC(=O)c1c(C)oc2cc(Br)c(OC(C)C(=O)OCC)cc12 (stereo not drawn),-0.77,i,i,25*,-1,i
SMILES,Kir21 block,CHT PAM,TMEM16A act,TMEM16A inh,GPR7 antagonist,CHT block
CCn1c(=N)n(CC(=O)c2ccc(Br)s2)c2ccccc21,-0.67,i,i,i,20*,i
CC[n+]1c(/C=C2\Sc3ccccc3N2C)ccc2cccc(C)c21,-8.6,x,i,x,1,x
O=C(c1cccs1)c1coc2ccc(O)c(CN3CCOCC3)c12,-4.2*,i,i,i,-4,i
COc1ccc2cc(S(=O)(=O)NC3CC(C)(C)NC(C)(C)C3)ccc2c1,-0.46,i,i,i,-9,i
O=C(N/N=C/c1cc([N+](=O)[O-])ccc1O)c1cc(-c2ccccc2)nc2ccccc12,1.3,i,i,25*,3,i
Cc1ccccc1C(=O)NNC(=O)C1CC(=O)N(c2ccc3c(c2)OCCO3)C1 (stereo not drawn),x,x,i,x,x,x
Cc1cccc(Oc2ccccc2NC(=O)CN2C(=O)NC3(CCCC3)C2=O)c1,0.09,i,i,i,x,i
Cc1ccc(CSCCNC(=O)c2ccc(Cl)c(S(=O)(=O)N3CCOCC3)c2)cc1,-1.7,i,i,25*,-5,i
COC(=O)c1ccc(C)c(NS(=O)(=O)c2ccc3c(c2)OCCO3)c1,0,i,i,i,23,i
Cc1cc(F)ccc1NCc1ccc([N+](=O)[O-])cc1,1.9,i,i,i,-26,i
Cn1c(=O)c2c(ncn2CCO)n(C)c1=O,1.6,i,i,i,10,i
CCCOc1ccc(S(=O)(=O)NCCN2CCOCC2)c2ccccc12,-4.4*,i,i,i,-11,i
COc1ccc(COCC(O)CN(Cc2ccco2)Cc2ccccc2O)cc1 (stereo not drawn),-6.7*,i,i,i,-15,i
COc1ccc(CNC(=O)CCc2ccc(S(=O)(=O)N3CCCCCC3)cc2)cc1OC,x,x,i,x,x,x
COc1ccc(CCNC(=O)c2ccc(CN3CCC(Cc4ccccc4)CC3)cc2)cc1OC,-2.2,i,-6.9*,i,0,i
CC(=O)Nc1ccc(S(=O)(=O)N2CCC(c3nc4c(nnn4Cc4ccccc4Cl)c(=O)[nH]3)CC2)cc1,-1.6,i,i,i,7,i
COc1ccc(C)cc1S(=O)(=O)N1CCc2ccccc2C1,-4.3*,i,i,i,13,i
COc1cnn(Cc2ccccc2)c(=O)c1SCc1ccccc1,-4.7*,i,i,i,-2,i
O=C(CN1C(=O)NC2NC(=O)NC21)N/N=C/c1ccccc1O (stereo not drawn),-0.55,i,i,i,-10,i
O=C(Nc1ccc(Cl)cc1)c1cc2c(cc1O)[nH]c1ccccc12,-1.1,i,i,i,43*,i
O=C(Nc1ccc(Cl)cc1)N1CCN(C(=O)C2CCCO2)CC1 (stereo not drawn),0.17,i,i,i,-18,i
